Screening results from PubChem BioAssay.
The list is not random: actives were taken first. Their share in the collection is about 2.3%.
Peg3 imprint: qHTS Assay for Compounds that Induce Erasure of Genomic Imprints. mouse ES Peg3-LacZ reporter, beta-gal luminescence, 40 h. hit rate 0.02% among 110,000. AID 1948, 2009. Potency, µM (series often up to 60.7 µM), hits mostly activators
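Imprint erasure is scored as LacZ activity from the silenced maternal Peg3 allele in feeder-free female ES cells cultured 40 h with LIF. Luminescence is normalized to in-plate negative controls and fitted to the Hill equation.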
p53ts 32C tox: qHTS Screen for Compounds that Selectively Target Cancer Cells with p53 Mutations: Cytotoxicity of p53ts Cells at the Permissive Temperature | AID 924, 2007 | Potency, µM (top dose mostly 46.1 µM), hits mostly cytotoxic | hit rate 0.93% among 130,000 | H1299-p53A138V at 32C, ATP luminescence viability, 24 h; further: nearly all actives have a fitted effect of over 55% in size
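Viability by ATPlite luminescence after 24 h compound treatment (up to 46 uM) at the permissive 32C. Cells are H1299 carrying p53 A138V. Scale runs from DMSO basal to 100 uM tamoxifen as full kill; AC50 from Hill fits.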
ERK AVP block: qHTS Assay for Inhibitors of the ERK Signaling Pathway using a Homogeneous Screening Assay. HEK293-V1b, vasopressin-stimulated pERK AlphaScreen. Potency, µM (top dose mostly 57.5 µM), hits mostly inhibitors. hit rate 0.99% among 72,000. AID 995, 2007; further: nearly all actives have a fitted effect of over 55% in size
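qHTS, compounds titrated on V1b-expressing HEK293 cells. Preincubation 30 min at 37C, vasopressin 25 nM for 5 min, lysis 10 min, bead incubation 5 hr at room temperature.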
IkB sig inh: IkB Signaling. ABC-DLBCL IkBa-CBG/CBR dual luciferase ratio, 4 h; response scale: scaled: untreated 0%, proteasome inhibitor 100%. Potency, µM (highest dose often 57.1 µM). hit rate 0.04% among 110,000. AID 445, 2006; active means well fitted curve in the direction sought with a large enough effect in the signal ratio, not every such curve was filed as active; inconclusive means small, poorly fitted or top-dose-only effect, or a change in a side signal; the % refers to the signal ratio;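 further: the direction sought is a rising ratio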
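In this assay, an IκBα–CBG68 fusion accumulates when IKK-driven degradation is blocked; native CBR normalizes for cell number. OCI-Ly3 cells were treated 4 h with compound and doxycycline, then green and red light read after Chroma-Glo addition.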
p53ts 39C tox: qHTS Screen for Compounds that Selectively Target Cancer Cells with p53 Mutations: Cytotoxicity of p53ts Cells at the Nonpermissive Temperature; H1299-p53A138V viability at 39C, ATP luminescence, 24 h; Potency, µM (titrated, usually from 46.1 µM), hits mostly cytotoxic; hit rate 1.5% among 130,000; AID 902, 2007; further: nearly all actives have a fitted effect of over 55% in size
Hits are given with their value; - = inactive; ? = inconclusive; . = no result shown; [ ] = remark or other dose. Unless noted, the call rests on the fitted dose curve; in most records, active means well fitted curve in the direction sought with a large enough effect; inconclusive means small, poorly fitted or top-dose-only effect, or another doubt; inactive means no such curve, though single readings can be large; an effect the other way counts as inactive or inconclusive.

SMILES | Peg3 imprint | p53ts 32C tox | ERK AVP block | IkB sig inh | p53ts 39C tox
C=C1C(=O)[C@]23[C@H](O)[C@H]1CC[C@H]2[C@@]12COC3(O)[C@H](O)[C@@H]1C(C)(C)CC[C@@H]2O | - | . | . | . | .
Cc1ccc(CNC(=O)c2ccc(Cn3c(=O)c4ccccc4n(CC(=O)Nc4c(C)cc(C)cc4C)c3=O)cc2)cc1 | -[10.9 µM] | 15.8µM | . | - | -
Cc1c(C(=O)O)cnc2cc(-c3ccc(Cl)cc3)nn12 | - | 10µM | . | ? | ?
CCC(Cc1ccccc1)NC(=O)Cn1ncc2c3ccccc3n(Cc3ccc(F)cc3)c2c1=O (stereo not drawn) | -[10.9 µM] | ? | . | - | 10µM
CCOC(=O)c1ccc(N2C(=O)c3n[nH]c(-c4cccs4)c3C2c2ccc(C(C)C)cc2)cc1 (stereo not drawn) | -[10.9 µM] | ? | . | ? | 10µM
Cc1ccc(CNC(=O)c2sc3nc(-c4ccccc4)cn3c2C)cc1 | -[10.9 µM] | - | . | - | -
O=C(CSc1nnc(-c2ccc(Cl)cc2)o1)c1ccc([N+](=O)[O-])cc1 | -[10.9 µM] | - | . | - | -
c1ccc(-c2cccc(-c3ccccn3)n2)nc1 | - | ? | ? | - | 0.79µM
CC(=O)Nc1cccc(-c2nnc(SCC(=O)c3cc([N+](=O)[O-])ccc3Cl)o2)c1 | -[10.9 µM] | ? | . | ? | 13µM
COc1ccccc1/C=N/Nc1nncc2ccccc12 | . | ? | . | . | -
COc1cccc(NC(=O)COc2ccccc2C(N)=O)c1 | - | 16µM | - | ? | 10µM
C[C@@H](NC(=O)/C(C#N)=C/c1ccc(O)c(O)c1)c1ccccc1 | - | - | ? | - | ?
Cc1ccc(-n2c(C)cc(C(=O)CSc3nncs3)c2C)cc1 | - | 12.6µM | - | ? | ?
N#Cc1cccc(-c2nc(Nc3ccncc3)c3ccccc3n2)c1 | - | - | - | -[11.4 µM] | -
O=C1OC2(CCCCC2)OC(=O)C1=CNc1ccc2c(c1)OCO2 | - | - | - | - | -
Cc1ccc(Cc2cn3cc(-c4ccccc4)nc3s2)cc1 | -[10.9 µM] | ? | . | ? | 3.98µM
O=C(Cn1ncc2c3ccccc3n(Cc3ccccc3F)c2c1=O)NCCc1ccc(Cl)cc1 | -[10.9 µM] | - | . | ? | -
Cc1cc2cc3c(cc2nc1SCC(=O)N1c2ccccc2CC1C)OCO3 (stereo not drawn) | . | - | . | . | -
CCOC(=O)c1c(C)oc2c1c(C(c1cccnc1)N1CCN(C)CC1)c(O)c1ccccc12 (stereo not drawn) | - | - | - | ? | -
CCCCN(C)S(=O)(=O)c1ccc(C(=O)Nc2nnc(CSC)o2)cc1 | - | - | - | - | 10µM
O=C(O)C/C(=C\c1ccccc1)C(=O)O | -[10.9 µM] | -[9.22 µM] | -[11.5 µM] | -[11.4 µM] | -[9.22 µM]
COc1cccc(NC(=O)CSc2nc3ccc(NC(=O)c4cccs4)cc3s2)c1 | -[10.9 µM] | - | . | ? | -
C/C(N)=C(/C#N)C(=O)CSc1nnc(COc2ccccc2Cl)o1 | - | - | - | - | -
COc1cccc(NC(=O)/C=C\c2ccc(Cl)cc2)c1 | - | - | 32µM | ? | ?
Cc1cc(C(=O)Nc2ccc3c(c2)OCCO3)c(C)o1 | - | 15.8µM | ? | - | 12.6µM
SMILES | Peg3 imprint | p53ts 32C tox | ERK AVP block | IkB sig inh | p53ts 39C tox
CC(C)[C@@H]1OC(=O)C=CC=CC=CC=CC=CC[C@@H](O)[C@H](C)[C@@H](O)C[C@H](O)C[C@H](O)C[C@H](O)C[C@H](O)C[C@H](O)C[C@H](O)C=C[C@@H]1C | . | . | . | -[11.4 µM] | .
COc1ccc(C(O)C(CN2CCOCC2)c2ccccc2)cc1F (stereo not drawn) | - | - | - | - | -
CC(=O)OCC1OC(C#Cc2ccc(C)cc2C)C=CC1OC(C)=O (stereo not drawn) | . | -[9.22 µM] | -[11.5 µM] | . | ?
CCOC(=O)c1ccc(N2C(=O)c3n[nH]c(-c4cccs4)c3C2c2ccc(CC)cc2)cc1 (stereo not drawn) | -[10.9 µM] | ? | . | ? | 10µM
Cc1cccc(N2CCN(C(=O)c3cn(C)c(=O)c4c3c3ccccc3n4C)CC2)c1C | - | - | 20µM | ? | -
CN(C)CN1CSC(=S)N(CN(C)C)C1 | -[10.9 µM] | -[9.22 µM] | -[11.5 µM] | -[11.4 µM] | -[9.22 µM]
COc1ccc(OC)c(Nc2cc(-c3ccccc3)nc(N)n2)c1 | - | ? | 10µM | ? | ?
COc1ccc(-c2cc(-c3ccc(OC)cc3)[nH]n2)cc1 | - | - | 3.16µM | ? | -
COc1ccccc1CNc1ncnc2ccc(-c3ccc(N(C)C)cc3)cc12 | - | - | ? | -[11.4 µM] | -
CC(=O)c1cnc2c(-c3ccc(Cl)cc3)c(C)nn2c1C | . | - | . | . | -
O=C(CSc1nnc(-c2ccccc2F)o1)Nc1ccccc1Cl | -[10.9 µM] | ? | . | - | 13µM
O=C(c1ccc(CSCc2ccccc2F)o1)N1CCN(c2ccc(N3CCOCC3)nn2)CC1 | - | - | 25µM | ? | -
Cc1c(C(=O)NCc2ccc(F)cc2)sc2nc(-c3ccc(F)cc3)cn12 | -[10.9 µM] | - | . | - | -
CN1CCc2c(sc3c2C(=O)NC(c2cn(Cc4ccccc4)c4ccccc24)N3)C1 (stereo not drawn) | - | - | 12.6µM | - | -
COc1ccc(C2c3c(-c4c(C)cc(C)cc4O)n[nH]c3C(=O)N2Cc2ccco2)cc1 (stereo not drawn) | -[10.9 µM] | ? | . | ? | ?
O=[N+]([O-])c1ccc(O)c(/C=N/Nc2ccccn2)c1 | . | - | . | . | 5.62µM
CC(=O)c1c(C)[nH]c(C(=O)Nc2ccc(C)cn2)c1C | - | 2.5µM | - | - | 5µM
FC(F)(F)c1cccc(N2CCN(c3nc4ccccc4n4cnnc34)CC2)c1 | -[10.9 µM] | - | . | ? | 16µM
COc1ccc(-c2nnc(SC(C)C(=O)Nc3ccc4c(c3)OCCO4)o2)cc1 (stereo not drawn) | - | 16µM | - | - | 13µM
CCCCN(CC)S(=O)(=O)c1ccc(C(=O)Nc2nnc(-c3cccs3)o2)cc1 | - | ? | - | ? | 12.6µM
COc1ccc(Nc2nc3c(S(=O)(=O)c4ccccc4)nnn3c3ccc(Cl)cc23)cc1OC | -[10.9 µM] | - | . | - | -
O=C1NCCCC1C(=O)N/N=C/c1ccccc1O (stereo not drawn) | . | - | . | . | -
O=C(Nc1ccc(OC(F)(F)F)cc1)c1cc2ccccn2n1 | -[10.9 µM] | ? | . | - | ?
COc1ccc(S(=O)(=O)Nc2cccc(-c3ccc(N4CCCCC4)nn3)c2)cc1F | -[10.9 µM] | 13µM | . | - | 13µM
Cc1ccc(NC(=O)C(=O)NCC(c2cccnc2)N2CCOCC2)cc1C (stereo not drawn) | -[10.9 µM] | ? | . | ? | ?
SMILES | Peg3 imprint | p53ts 32C tox | ERK AVP block | IkB sig inh | p53ts 39C tox
CCOC(=O)CNC(=O)CSc1ncnc2c1cnn2-c1ccc(C)cc1 | . | - | 7.9µM | - | -
Nc1nc2c(c(=O)[nH]1)CN(CCCN1CCOCC1)CN2 | ? | -[9.22 µM] | -[11.5 µM] | -[11.4 µM] | -[9.22 µM]
Cc1cccc(CNc2ncnc3ccc(-c4ccc(C(=O)N(C)C)cc4)cc23)c1 | - | - | 20µM | -[11.4 µM] | -
O=c1c(O)cc(C2Oc3cc(O)cc(O)c3CC2O)cc2c(C3Oc4cc(O)cc(O)c4CC3O)cc(O)c(O)c12 (stereo not drawn) | - | - | - | . | -
CCOc1ccc2nc(NC(=O)COC)sc2c1 | - | ? | - | - | ?
Cc1occc1C(=O)Nc1ccc2c(c1)OCCO2 | - | ? | - | - | ?
COc1ccc(NC(=O)c2cnc[nH]2)cc1 | -[10.9 µM] | 7.9µM | . | - | 13µM
